Only a selection was taken, and hits are over-represented in it overall.
ST2 inh: IL1RL1 inhibition. Q01638. AlphaLISA ST2-Fc/biotin-IL-33 interaction, 1 h. inhibition, % for hits at 17 µM. 78,000 compounds, 2.3% hits; in the data active = inhibition above about 30%
Target sequence (Q01638 whole entry, looked up): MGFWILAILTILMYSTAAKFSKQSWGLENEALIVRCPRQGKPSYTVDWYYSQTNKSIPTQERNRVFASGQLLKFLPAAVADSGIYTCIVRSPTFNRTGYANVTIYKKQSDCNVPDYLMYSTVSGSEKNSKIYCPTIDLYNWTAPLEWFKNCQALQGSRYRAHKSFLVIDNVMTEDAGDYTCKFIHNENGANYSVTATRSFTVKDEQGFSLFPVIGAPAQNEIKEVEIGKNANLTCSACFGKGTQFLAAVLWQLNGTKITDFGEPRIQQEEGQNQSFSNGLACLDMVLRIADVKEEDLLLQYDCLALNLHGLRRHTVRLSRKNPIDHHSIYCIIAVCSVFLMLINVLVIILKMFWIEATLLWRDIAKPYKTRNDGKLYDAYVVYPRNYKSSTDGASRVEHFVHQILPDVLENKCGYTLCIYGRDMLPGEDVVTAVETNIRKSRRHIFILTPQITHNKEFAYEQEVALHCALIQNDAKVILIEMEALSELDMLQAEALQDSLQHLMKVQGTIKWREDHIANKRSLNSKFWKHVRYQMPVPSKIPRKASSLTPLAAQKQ
Of the large screens only hits and unclear results are named; the others gave an inactive call; ! = repeats disagree.

CCCCOc1cccc(N=Cc2c(C)[nH]n(-c3ccccc3)c2=O)c1	ST2 inh 36%
CCc1nc2cccnc2n1C1CCN(S(=O)(=O)c2ccc(C(C)C)cc2)CC1	none
O=C(NC1CCCCC1)c1cc(=O)[nH]c2ccc(S(=O)(=O)N3CCCCCC3)cc12	none
Cc1cccc(C(=O)N(c2ccc(Br)cc2)C2C=CS(=O)(=O)C2)c1 (centres undefined)	none
COc1ccc(NC(=O)c2ccccc2Sc2ccc([N+](=O)[O-])cc2)cc1	none
COc1ccc(C(=O)N[C@@H]2CN(C(=O)NC3CCCCC3)CCC[C@H]2O)cc1	ST2 inh 82.0%
CN(Cc1ccccc1)Cc1ccccc1	none
CC1CCN(c2ncnc3ccc(Br)cc23)CC1	none
CCOC(=O)C1=C(c2ccccc2)OC(N)=C(C#N)C1c1ccc(F)c(Br)c1 (centres undefined)	none
COc1cc2c(cc1OC)C(C(=O)Nc1ccc(C(C)C)cc1)C(c1cccs1)N(C)C2=O (centres undefined)	none
Cc1ccccc1Cn1ccc(NC(=O)CCCn2nc(C)c([N+](=O)[O-])c2C)n1	none
C=C(C)CN1CCN(C(c2ccccc2)c2ccccc2)CC1	none
Cc1cc(N2CCOCC2)nc2ccc(NC(=O)CCC(=O)N3CCOCC3)cc12	none
CCN(CC)CCNC(=O)C1(O)c2ccccc2NC(=O)N1c1ccccc1 (centres undefined)	none
COc1cccc(CCNC2CCc3ccccc3C2)c1 (centres undefined)	none
O=[N+]([O-])c1ccc(N2CCN(c3ccccc3)CC2)c(S(=O)(=O)N2CCCCC2)c1	ST2 inh 50%
COc1ccc(S(=O)(=O)N2CCC(C(=O)NCc3ccccn3)CC2)cc1	none
CC(=O)Nc1ccc(NC(=O)c2ccc(-c3ccccc3)cc2)cc1	none
O=C1C(N2CCOCC2)=CC(=NS(=O)(=O)c2ccccc2)c2ccccc21	ST2 inh 41.0%
C=CCN(CC=C)C(=O)Nc1ccc2nsnc2c1	none
CCc1ccc(S(=O)(=O)Nc2ccc3oc(C)c(C(=O)OC)c3c2)cc1	none
COc1cc(/C=C2/SC(N3CCC(C)CC3)=NC2=O)cc(OC)c1OC	none
Cc1cc(C)n(CCCNC(=O)c2nc3ccccc3[nH]c2=O)n1	none
Cc1cccc(C2c3[nH]c4ccccc4c3CCN2C(=O)CCN2CCCCO2)n1 (centres undefined)	none
CCOC(=O)c1cccnc1N1Cc2cnc(CC(C)C)nc2C1	none
Cc1ccc(OCCCN2CCCCC2)c([N+](=O)[O-])c1	none
CC(C)CCNS(=O)(=O)c1ccccc1[N+](=O)[O-]	none
CC(C)(C)c1ccc(C(=O)Nc2ccc3c(c2)OCO3)cc1	none
CCOC(=O)c1c(NC(=O)c2ccc(Br)s2)sc2c1CCN(C)C2	none
CCn1c(/C=C/c2cccnc2)nc2ccccc2c1=O	ST2 inh 96%
COCCn1c(CN2CCc3[nH]ncc3C2)cnc1S(=O)(=O)C1CCCCCC1	none
COc1cc(CN2CCC(n3cc(CC(C)C)nn3)CC2)ccc1F	none
O=C(Nc1ccccc1C1CC1)c1ccc(Cl)cc1	none
CC(C)[C@@H](C(N)=O)n1ccnc1-c1ccccc1C(=O)O	none
O[C@@H]1C[C@@H](c2nc(Cc3ccc(F)cc3Cl)no2)N(CC2CCCCC2)C1	none
CCCCNC(=O)CSc1cc(=O)n(C)c2cc(Cl)ccc12	none
O=c1oc(/C=C/c2ccco2)nc2sc3c(c12)CCCCC3	ST2 inh 36%
COc1ccc(Cl)cc1NC(=O)CSc1nc2c([nH]c3ccccc32)c(=O)n1C	none
CC[C@H]1CN(C(=O)c2ccc(C)cc2C)CC[C@@]1(C)O	ST2 inh 31.0%
Cc1ccc(/C=c2\sc3nnc(-c4ccccc4)n3c2=O)cc1	none
CCC(c1ccccc1)c1nc(-c2cccc([N+](=O)[O-])c2)no1 (centres undefined)	ST2 inh 30%
COc1cc(NC(=O)C(C(C)C)N2C(=O)c3ccccc3C2=O)c(OC)cc1Cl (centres undefined)	ST2 inh 41%
O=C(c1cccc2c1OCC2)N1CC[C@@H](c2ccc3c(c2)OCO3)[C@H](O)C1	none
C[C@@H](NC(=O)/C(C#N)=C/c1ccc(O)c(O)c1)c1ccccc1	ST2 inh 58.0%
O=C(O)CC1(c2ccccc2)C(=O)c2ccccc2C1=O	none
O=C(N[C@H]1C[C@H]2C(=O)NC[C@@H](CCC(=O)N3CCN(c4ccccc4)CC3)N2C1)C1CC1	none
COc1ccc2nc3oc(C(=O)Nc4ccccc4F)cc3cc2c1	none
COc1ccc(CN[C@H]2C[C@H]3C(=O)NC[C@@H](CCC(=O)N4CCN(c5ccccc5)CC4)N3C2)cc1	ST2 inh 57.0%
CC1OC(OC2C(OC(=O)/C=C/c3ccc(O)c(O)c3)C(CO)OC(OCCc3ccc(O)c(O)c3)C2OC2OCC(O)C(O)C2O)C(O)C(O)C1O (centres undefined)	none
Cc1ccc2[nH]c(CN(Cc3ccccn3)CC3CCCO3)nc2c1C (centres undefined)	none
CS(=O)(=O)Nc1ccc(/C=C/c2ccccc2)cn1	none
COc1ccc(-c2nc3sccn3c2Nc2ccc3c(c2)OCO3)cc1	ST2 inh 30.0%
c1cc(CN2CCOC3(CNCCOC3)C2)n(-c2nccs2)c1 (centres undefined)	none
COc1ccc(CN2C[C@H](O)C[C@H]2c2nc(-c3ccccc3)no2)c(OC)c1OC	none
COC(=O)CSC1=C(C#N)C(c2cccc(Cl)c2Cl)CC(=O)N1 (centres undefined)	none
CC(C(=O)O)n1c(Cc2ccccc2)n[nH]c1=O (centres undefined)	none
COc1ccc(/C=C(\C#N)c2nc3ccccc3[nH]2)c(OC)c1	none
CC(C)(C)C1CCC(OC(=O)CCC(=O)Nc2nccs2)CC1 (centres undefined)	none
CC(=O)N(CC1=CCCN(C(C)C(N)=O)C1)C1CCCCC1 (centres undefined)	none
CN1[C@@H](c2ccccc2)[C@@H](C(=O)NCCc2cccnc2)C[C@@]1(C)C(=O)O	none
Cc1ccc(O)c(NC(=O)CCCn2nc([N+](=O)[O-])c(Br)c2C)c1	none
O=C(Nc1ccccc1[N+](=O)[O-])c1cc(I)ccc1Cl	ST2 inh 35.0%
CCOC(=O)c1cccc(NC(=O)N[C@H]2CO[C@H]3[C@@H]2OC[C@H]3OC(=O)Nc2ccccc2)c1	none
CC(=O)Cn1c(Br)nc2c1c(=O)n(C)c(=O)n2C	none
O=C(ON1C(=O)c2ccccc2C1=O)c1ccc([N+](=O)[O-])cc1	none
Cn1c(C(=O)NC2CCCCCC2)cc2c(=O)n3ccccc3nc21	none
O=C(COc1ccc(Cl)cc1Cl)Nc1ccc(C(=O)O)cc1	none
Cc1ccc(Cl)cc1NC(=O)c1cc2c(=O)n3cccc(C)c3nc2s1	none
Cc1ccc(CN2CC[C@H](c3nnc(C)o3)C2)o1	none
CC(C)c1nc(CNC(=O)c2ccc(N(C)C3CCCCC3)nc2)no1	none
COc1ccccc1Nc1ncc(C(=O)NCC2CCCO2)c2ccccc12 (centres undefined)	none
Cc1ccc(Nc2nc3ccccc3c(=O)s2)cc1	none
COc1cccc2c1NC(C)(C)C=C2C	ST2 inh 46%
Cc1ccccc1NC1CC(C)Nc2c(C)cccc21 (centres undefined)	ST2 inh 39%
CCN1CCN(CC(=O)N2CCCc3c2c(=O)oc2ccc(OCc4ccccc4)cc32)CC1	ST2 inh 30%
O=C(CCCn1c(=O)c2sccc2n(Cc2ccccc2F)c1=O)NCc1ccco1	none
CCCc1cnc(C)nc1-c1cccc(C(C)=O)c1	none
COc1ccc(Cl)cc1NC(=O)CSc1cc(=O)n(C)c2cc(Cl)ccc12	none
COc1ccc(CN2C[C@H](O)C[C@H]2c2nc(-c3ccncc3)no2)cc1	none
N[C@H](CCC(=O)NCS(=O)(=O)O)C(=O)O	ST2 inh 85%
N#Cc1c(C(F)(F)F)cc(NCCN2CCOCC2)n2c1nc1ccccc12	ST2 inh 34.0%

Screens from PubChem BioAssay.
